Measurements as given in PubChem BioAssay (NCI).
The panel holds about 79,000 compounds, 15% with a hit somewhere; the sample as a whole holds those more often. Values without a mark were called inactive. The source made the active and inactive calls. Cut-off read from the data, not from the text of the source: active = growth inhibition above about 70%; inactive = the rest.

Legend:
[1] = NCI Yeast Anticancer Drug Screen. Data for the rad50 strain (AID 155);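 note: 0% = growth of vehicle-only cultures of the same strain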; settings: S. cerevisiae rad50 strain growth inhibition, active compounds read high
Method in brief: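 A DNA repair-deficient yeast mutant serves as the test organism; compound-induced growth inhibition is calculated against vehicle-treated cells.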

[2] = NCI Yeast Anticancer Drug Screen. Data for the mec2-1 strain (AID 157); settings: S. cerevisiae mec2-1 strain, active compounds read high
Method in brief: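 Each compound was tested on mec2-1 yeast, a strain altered in DNA damage repair or cell cycle control. Growth inhibition is reported relative to vehicle.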

[3] = NCI Yeast Anticancer Drug Screen. Data for the sgs1 mgt1 strain (AID 161);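 note: 0% = growth of cultures given vehicle only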; settings: S. cerevisiae sgs1 mgt1 strain, active compounds read high
Method in brief: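 Inhibition of yeast growth, normalised to vehicle-treated controls, is reported for a strain bearing genetic alterations in DNA damage repair.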

[4] = NCI Yeast Anticancer Drug Screen. Data for the cln2 rad14 strain (AID 165);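 note: 0% = growth equal to vehicle treated cultures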; settings: S. cerevisiae cln2 rad14 strain, active compounds read high
Method in brief: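 Test compounds were added to cln2 rad14 yeast cultures; inhibition of growth was then determined by comparison with vehicle treatment.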

[5] = NCI Yeast Anticancer Drug Screen. Data for the bub3 strain (AID 167); settings: S. cerevisiae bub3 mutant strain, active compounds read high
Method in brief: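 Inhibition values come from growth of compound-treated mutant yeast normalised to vehicle-treated controls.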

[6] = NCI Yeast Anticancer Drug Screen. Data for the mlh1 rad18 strain (AID 175); settings: S. cerevisiae mlh1 rad18 strain growth inhibition, active compounds read high
Method in brief: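 Inhibition values reflect reduced growth of mutant yeast versus vehicle-treated controls following compound exposure; the mutations affect DNA damage repair.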

[7] = at 5.0 µM (retest, dose inferred, filed as 0.5)
[8] = at 50.0 µM (retest, dose inferred, filed as 5.0)

SMILES	growth inhibition [1, 7] [%]	growth inhibition [1, 8]	growth inhibition ([1]; at 50.0 µM)	growth inhibition [2, 7]	growth inhibition [2, 8]	growth inhibition ([2]; at 50.0 µM)	growth inhibition [3, 7]	growth inhibition [3, 8]	growth inhibition ([3]; at 50.0 µM)	growth inhibition [4, 7] [%]	growth inhibition [4, 8]	growth inhibition ([4]; at 50.0 µM)	growth inhibition [5, 7]	growth inhibition [5, 8]	growth inhibition ([5]; at 50.0 µM)	growth inhibition [6, 7]	growth inhibition [6, 8]	growth inhibition ([6]; at 50.0 µM)
O=C1C(Cl)=C(Nc2ccc(S(=O)(=O)O)cc2)C(=O)c2ccccc21	23	99% (active)	99.5% (active)	33%	100% (active)	99.6% (active)	35%	100% (active)	99.6% (active)	12	99% (active)	99.3% (active)	74% (active)	99% (active)	99.5% (active)	26%	99% (active)	99.4% (active)
Cc1cc(Cl)cc2c1NC(=O)C2(O)C/C(=N/NC(=O)CC#N)c1cccc([N+](=O)[O-])c1 (configuration not stated)	4	20%	59.1%	-13%	35%	38.1%	-1%	-4%	62.2%	-3	1%	9.4%	1%	13%	15.4%	1%	-23%	76.8% (active)
C[C@]12C/C(=C/C(F)(F)F)C(=O)C[C@@H]1CC[C@@H]1[C@@H]2CC[C@]2(C)[C@@H](C(=O)O)CC[C@@H]12	32	91% (active)	31.5%	92% (active)	97% (active)	39.4%	87% (active)	95% (active)	72.1% (active)	24	87% (active)	55.7%	89% (active)	95% (active)	26.1%	93% (active)	96% (active)	48.4%
CCOC(=O)C1CN(CCCCCCN2CC(C(=O)OCC)C(=O)C2=O)C(=O)C1=O (configuration not stated)	-11	4%	22.1%	2%	1%	3.1%	-21%	3%	28.5%	4	0%	52.9%	0%	2%	0.05%	-2%	0%	30.4%
COc1cc(/C=C/c2cc[n+](C)cc2)ccc1O	-11	-14%	26.1%	12%	7%	31.7%	-18%	-17%	12.4%	-2	16%	79.5% (active)	0%	11%	0.85%	-8%	-10%	-8.35%
Clc1ccc(CN2COc3c(ccc4cccnc34)C2)c(Cl)c1	2	91% (active)	98.1% (active)	2%	67%	98.9% (active)	4%	98% (active)	99% (active)	-9	98% (active)	97.7% (active)	-6%	99% (active)	99% (active)	3%	98% (active)	99.1% (active)
O=C(C[N+]1(CCc2ccccc2)CCOCC1)c1ccc(-c2ccccc2)cc1	2	52%	79.3% (active)	19%	71% (active)	92.5% (active)	-5%	93% (active)	96.7% (active)	-5	34%	98.4% (active)	-2%	66%	92.8% (active)	12%	93% (active)	98.2% (active)
Cc1ccc2c(c1)C1(SC(C)C(=O)N1c1ccc(F)cc1)C(=O)N2 (configuration not stated)	11	98% (active)	99% (active)	15%	99% (active)	98.8% (active)	14%	98% (active)	98.8% (active)	11	98% (active)	97.8% (active)	10%	99% (active)	98.6% (active)	11%	99% (active)	99% (active)
COC(=O)/C(Br)=C(\Br)c1ccccc1	6	13%	-11.4%	6%	6%	24.1%	14%	-6%	36.7%	2	6%	-18.6%	0%	21%	52.8%	22%	40%	21.7%
